What all share (conditions): 10 µM; exposure time 6 h
In assay [1] the test system is Danio rerio larvae (5 dpf). Briefly: difference in excitability vs DMSO (percentage points); higher = more excitable than DMSO. Put shortly:
(§1)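 Wild-type 5 dpf zebrafish larvae in 96-well plates were given 100 µL egg water containing library compound at 10 µM final for 6 h. After 3 h of exposure, plates at 28.5 ℃ were photographed every 6 s during a 3-h programme of moving lines and 100 ms, 400Hz tones. Z-LaP Tracker (a DeepLabCut model) quantified each behaviour, averaged over 48 larvae per compound. Values are the compound mean minus the DMSO-vehicle control, in percentage points.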

Assay [2] concerns Danio rerio larvae (5 dpf). Briefly: difference in startle response vs DMSO (percentage points); higher = stronger startle than DMSO. A digest of the protocol:
as §1

In assay [3] the test system is Danio rerio larvae (5 dpf). The assay is described as follows: difference in activity during first hour vs DMSO (percentage points); higher = more activity than DMSO. Put shortly: as §1
In assay [4] the test system is Danio rerio larvae (5 dpf). Briefly: difference in habituation to acoustic stimuli vs DMSO (percentage points); higher = more habituation than DMSO. Put shortly:
as §1

Assay [5] deals with Danio rerio larvae (5 dpf). Briefly: difference in combined optomotor response to red, green and blue moving lines vs DMSO (percentage points); higher = stronger optomotor response than DMSO. Put shortly: as §1

Structures can show the parent of a compound that is named as a salt.

Results on 26 compounds are retold here after the supplement of paper PMC10515830.

In the case of `COc1cc2c(c(OC)c1OC)-c1ccc(OC)c(=O)cc1[C@@H](NC(C)=O)CC2` [Colchicine], the difference in excitability in assay [1] was -4.48. Besides, in assay [2], the “difference in startle response” value was -0.112. Besides, the “difference in activity during first hour” value in assay [3] was 1.93. The “difference in habituation to acoustic stimuli” value (“difference in habituation” for short) in assay [4] is 2.9. The difference in assay [5] is 4.29.

On to `NCC(CC(=O)O)c1ccc(Cl)cc1` (racemic) [(±)-Baclofen], for which the difference in excitability in assay [1] was -0.88. Moreover, the “difference in startle response” value in assay [2] is 5.35. For the same compound, the “difference in activity during first hour” value in assay [3] was 13.9. In addition, the “difference in habituation” value in assay [4] was -0.192. Moreover, the difference in assay [5] was 6.84.

Consider `CC1=C[C@]23C(=O)[C@@H](C=C(CO)[C@@H](O)[C@]2(O)[C@H]1O)[C@H]1[C@@H](C[C@H]3C)C1(C)C` [Ingenol], for which the difference in excitability in assay [1] amounted to 8.75. Also, in assay [2], the “difference in startle response” value was determined as 2.54. In addition, the “difference in activity during first hour” value in assay [3] is -2.63. The “difference in habituation” value in assay [4] stood at 4.35. Moreover, the difference in assay [5] was -0.622.

As to `COc1ccc2c(c1)[C@]13CCCC[C@@H]1[C@H](C2)N(C)CC3` [Dextromethorphan (hydrobromide hydrate)], the difference in excitability in assay [1] amounted to 18.6. In addition, the “difference in startle response” value in assay [2] amounted to 1.65. Also, the “difference in activity during first hour” value in assay [3] was -16. For the same compound, the “difference in habituation” value in assay [4] is -4.55. The difference in assay [5] was -8.83.

`ClC1C(Cl)C(Cl)C(Cl)C(Cl)C1Cl` (stereo not given) [γ-Lindane] returned a difference in excitability in assay [1] of 7.5. Besides, in assay [2], the “difference in startle response” value was 11.9. For the same compound, the “difference in activity during first hour” value in assay [3] was 1.64. For the same compound, in assay [4], the “difference in habituation” value was -7.56. Further, in assay [5], the difference was -16.7.

As for `Nc1ncnc2c1ncn2CCOCP(=O)(O)O` [Adefovir], the difference in excitability in assay [1] is -0.414. The “difference in startle response” value in assay [2] worked out at 3.47. The “difference in activity during first hour” value in assay [3] is 19.5. In assay [4], the “difference in habituation” value was -0.786. Moreover, the difference in assay [5] is 6.79.

On to `COc1cc([C@@H]2c3cc4c(cc3[C@H](O)[C@H]3COC(=O)[C@H]23)OCO4)cc(OC)c1OC` [Podophyllotoxin], for which the difference in excitability in assay [1] was 12.7. Moreover, the “difference in startle response” value in assay [2] was -7.15. Further, in assay [3], the “difference in activity during first hour” value is -1.85. The “difference in habituation” value in assay [4] was 2.01. Moreover, in assay [5], the difference was 7.28.

In assay [1], `O=P1(NCCCl)OCCCN1CCCl` (stereo not given) [Ifosfamide] registered a difference in excitability of 10. Moreover, in assay [2], the “difference in startle response” value is -6.24. Besides, the “difference in activity during first hour” value in assay [3] is -5.39. The “difference in habituation” value in assay [4] came out at 2.26. Besides, the difference in assay [5] is 2.77.

Turning to `CC(NC(C)(C)C)C(=O)c1cccc(Cl)c1` (stereo not given) [Bupropion (hydrochloride)], the difference in excitability in assay [1] is -1.99. For the same compound, in assay [2], the “difference in startle response” value was -4.01. Besides, the “difference in activity during first hour” value in assay [3] was -3.52. Also, in assay [4], the “difference in habituation” value worked out at 2.84. The difference in assay [5] was -2.98.

In turn, `O=[N+]([O-])O[C@H]1CO[C@H]2[C@@H]1OC[C@H]2O[N+](=O)[O-]` [Isosorbide Dinitrate] had a difference in excitability in assay [1] of 5.95. The “difference in startle response” value in assay [2] came out at 10.4. Also, the “difference in activity during first hour” value in assay [3] was 2.6. Also, the “difference in habituation” value in assay [4] was determined as 1.13. Further, in assay [5], the difference came out at 5.

`CC(C)C[C@H]1C(=O)N2CCC[C@H]2[C@]2(O)O[C@](NC(=O)[C@@H]3C[C@@H]4c5cccc6[nH]cc(c56)C[C@H]4N(C)C3)(C(C)C)C(=O)N12.CC(C)[C@@]1(NC(=O)[C@@H]2C[C@@H]3c4cccc5[nH]cc(c45)C[C@H]3N(C)C2)O[C@@]2(O)[C@@H]3CCCN3C(=O)[C@H](Cc3ccccc3)N2C1=O.CC(C)[C@H]1C(=O)N2CCC[C@H]2[C@]2(O)O[C@](NC(=O)[C@@H]3C[C@@H]4c5cccc6[nH]cc(c56)C[C@H]4N(C)C3)(C(C)C)C(=O)N12.CCC(C)[C@H]1C(=O)N2CCC[C@H]2[C@]2(O)O[C@](NC(=O)[C@@H]3C[C@@H]4c5cccc6[nH]cc(c56)C[C@H]4N(C)C3)(C(C)C)C(=O)N12` [Ergoloid (mesylates)] gave a difference in excitability in assay [1] of 8.62. Moreover, in assay [2], the “difference in startle response” value turned out to be 4.7. Further, the “difference in activity during first hour” value in assay [3] was -1.3. In assay [4], the “difference in habituation” value is 2.76. The difference in assay [5] was -3.42.

`CC(C)C[C@H]1C(=O)N2CCC[C@H]2[C@]2(O)O[C@](NC(=O)[C@@H]3C=C4c5cccc6[nH]c(Br)c(c56)C[C@H]4N(C)C3)(C(C)C)C(=O)N12` [Bromocriptine (mesylate)] yielded a difference in excitability in assay [1] of 22.1. Besides, the “difference in startle response” value in assay [2] was -1.2. The “difference in activity during first hour” value in assay [3] came out at 30.9. Also, the “difference in habituation” value in assay [4] is -9.36. In addition, in assay [5], the difference was -3.6.

Take `CCN(C(C)=O)c1cccc(-c2ccnc3c(C#N)cnn23)c1` [Zaleplon]: the difference in excitability in assay [1] is -3.98. The “difference in startle response” value in assay [2] is -8.07. Also, the “difference in activity during first hour” value in assay [3] is 5.81. For the same compound, in assay [4], the “difference in habituation” value was -1.42. Moreover, the difference in assay [5] was -10.8.

In assay [1], `COc1ccc(C(CN(C)C)C2(O)CCCCC2)cc1` (stereo not given) [Venlafaxine (hydrochloride)] came in with a difference in excitability of 16.6. Besides, the “difference in startle response” value in assay [2] is -10.3. Besides, the “difference in activity during first hour” value in assay [3] is -21.1. The “difference in habituation” value in assay [4] was -5.65. In addition, the difference in assay [5] was -7.48.

Turning to `C[N+]1(C)CCCC(OC(=O)C(O)(c2ccccc2)c2ccccc2)C1` (stereo not given) [Mepenzolate (bromide)], the difference in excitability in assay [1] was 0.196. Also, the “difference in startle response” value in assay [2] was -4.42. The “difference in activity during first hour” value in assay [3] came to 2.16. Also, the “difference in habituation” value in assay [4] was -0.492. Also, the difference in assay [5] was -1.25.

For `CC(N)Cc1ccc(O)cc1` (stereo not given) [4-hydroxy Amphetamine (hydrochloride)], the difference in excitability in assay [1] amounted to 2.21. Also, in assay [2], the “difference in startle response” value was -1.49. Moreover, the “difference in activity during first hour” value in assay [3] came out at 5.37. In addition, the “difference in habituation” value in assay [4] was found to be 0.612. For the same compound, in assay [5], the difference was -2.78.

`C#CCN(C)[C@H](C)Cc1ccccc1` [R-(-)-Deprenyl (hydrochloride)]: the difference in excitability in assay [1] is -5.66. The “difference in startle response” value in assay [2] is -0.482. Also, the “difference in activity during first hour” value in assay [3] was -5.84. For the same compound, the “difference in habituation” value in assay [4] was 6.14. Further, in assay [5], the difference stood at 1.17.

Compound `CN1C[C@H](C(=O)N[C@]2(C)O[C@@]3(O)[C@@H]4CCCN4C(=O)[C@H](Cc4ccccc4)N3C2=O)C[C@@H]2c3cccc4[nH]cc(c34)C[C@H]21` [Dihydroergotamine (mesylate)] came in with a difference in excitability in assay [1] of 16.4. In addition, in assay [2], the “difference in startle response” value was 11.9. The “difference in activity during first hour” value in assay [3] was -6.95. Further, in assay [4], the “difference in habituation” value was -1.86. Moreover, in assay [5], the difference was 2.36.

Compound `Cn1c(CCCC(=O)O)nc2cc(N(CCCl)CCCl)ccc21` [Bendamustine (hydrochloride)] returned a difference in excitability in assay [1] of 1.71. In assay [2], the “difference in startle response” value was -1.73. The “difference in activity during first hour” value in assay [3] was 2. Besides, the “difference in habituation” value in assay [4] is -3.41. Further, the difference in assay [5] was -1.37.

Compound `CCN(C)C(=O)Oc1cccc([C@H](C)N(C)C)c1` [Rivastigmine (tartrate)] showed a difference in excitability in assay [1] of 0.964. Besides, the “difference in startle response” value in assay [2] came to 4.99. In addition, the “difference in activity during first hour” value in assay [3] is -2.5. Also, the “difference in habituation” value in assay [4] was -3.03. Also, the difference in assay [5] was 5.01.

As for `C[N+]1(C)[C@@H]2C[C@@H](OC(=O)[C@H](CO)c3ccccc3)C[C@H]1[C@@H]1O[C@@H]12` [Methylscopolamine (bromide)], the difference in excitability in assay [1] is -2.02. Besides, the “difference in startle response” value in assay [2] came to 0.0162. The “difference in activity during first hour” value in assay [3] was -10. Moreover, the “difference in habituation” value in assay [4] is -2.49. Further, the difference in assay [5] stood at 0.657.

In assay [1], `Nc1ccncc1` [4-Aminopyridine] came in with a difference in excitability of 5.12. Further, the “difference in startle response” value in assay [2] is 6.44. In assay [3], the “difference in activity during first hour” value was determined as 9.5. For the same compound, the “difference in habituation” value in assay [4] was -2.32. The difference in assay [5] was 10.7.

Turning to `CC(O)(CS(=O)(=O)c1ccc(F)cc1)C(=O)Nc1ccc(C#N)c(C(F)(F)F)c1` (stereo not given) [Bicalutamide], the difference in excitability in assay [1] is -0.599. Further, in assay [2], the “difference in startle response” value was 4.36. In addition, the “difference in activity during first hour” value in assay [3] worked out at 0.23. The “difference in habituation” value in assay [4] was 6.4. In addition, the difference in assay [5] stood at 9.87.

`O=C(O)CCCc1ccc(N(CCCl)CCCl)cc1` [Chlorambucil] displayed a difference in excitability in assay [1] of 12.6. Besides, the “difference in startle response” value in assay [2] amounted to 1.74. Besides, in assay [3], the “difference in activity during first hour” value worked out at 5.75. Further, the “difference in habituation” value in assay [4] was -1.6. Besides, the difference in assay [5] is -10.5.

In the case of `CC(=O)O[C@H]1C[C@@H]2CC[C@@H]3[C@H](CC[C@@]4(C)[C@H]3C[C@H]([N+]3(C)CCCCC3)[C@@H]4OC(C)=O)[C@@]2(C)C[C@@H]1[N+]1(C)CCCCC1` [Pancuronium (bromide hydrate)], in assay [1], the difference in excitability is 15.9. Moreover, the “difference in startle response” value in assay [2] worked out at 4.02. Moreover, in assay [3], the “difference in activity during first hour” value is -3.48. The “difference in habituation” value in assay [4] was -0.432. Further, in assay [5], the difference stood at 5.41.

As for `C=C1C[C@@H]2[C@H](CC[C@]3(C)C(=O)CC[C@@H]23)[C@@]2(C)C=CC(=O)C=C12` [Exemestane], the difference in excitability in assay [1] turned out to be 14.1. For the same compound, the “difference in startle response” value in assay [2] turned out to be 0.844. For the same compound, the “difference in activity during first hour” value in assay [3] is -8.29. Besides, the “difference in habituation” value in assay [4] was -0.126. In addition, the difference in assay [5] was determined as 3.59.
